# Data: ChEMBL document CHEMBL3988442, “University of Dundee, Small-Polar-MMV Screening Library” (2021)
# Out of some 69,000 compounds screened, about 950 (1.4%) showed an effect of 50% or more. This is one part of a sample in which strong results are shown more often than they occur.
# System: Mycobacterium tuberculosis
# Experiment: Cornell M. t heat shock assay; note: in the data most compounds retested in dose-response had high values
# Assay type: functional, organism-based
# Design: dose or concentration left out as unconfirmed
row,SMILES,Percent Effect [%]
1,Cc1noc(NCc2ccc(F)cc2)n1,-14.89
2,Cc1ccc(C(=O)N2CC[C@@H]3CN(C4CCOCC4)CCO[C@@H]3C2)o1.O=C(O)C(F)(F)F,5.788
3,Cc1cnn(C2CN(Cc3noc(-c4ccccc4)n3)C2)c1,31.69
4,Cc1ccc(N2CCO[C@H]3CN(Cc4cnn(C)c4)C[C@H]32)nn1.O=C(O)C(F)(F)F.O=C(O)C(F)(F)F,3.052
5,CC(Cn1cccn1)NCc1csc(COc2ccc(F)cc2)n1 (stereo not given),104
6,Cc1nn(C)c2nc(-c3ccccn3)nc(NCCC3CCCN3C)c12 (stereo not given),-21.22
7,CN(CCCOc1ccccc1)Cc1nc2c(cnn2C)c(=O)[nH]1,-3.727
8,Cl.NC(=O)COc1ccc(CNCc2cc(F)cc(F)c2)cc1,-21.98
9,Cl.NC(CC1CCCCC1)c1ccccc1 (stereo not given),1.9
10,COc1ncc(-c2ccc(O)cc2)c(OC)n1,-3.595
11,COCCC(=O)NC1CCN(CC2(c3cccc(F)c3)CCCC2)CC1.Cl,23.79
12,CN(C)C(=O)[C@H]1C[C@@H]2CCN(Cc3ccoc3)C[C@@H]2O1.O=C(O)C(F)(F)F,36.25
13,O=C(C1CCC1)N1C[C@@H]2CN(Cc3ccncc3)C(=O)[C@@H]2C1.O=C(O)C(F)(F)F,6.384
14,O=C1CCNc2ncc(-c3cccc(Cl)c3)cc2CN1C1CC1,61.09
15,CC(C)(C)c1coc([C@@H]2COCCN2Cc2c[nH]c3ccccc23)n1,25.07
16,CC(=O)N1CCN(Cc2ccc(C)o2)CC2(CC(=O)N(C)C2)C1.O=C(O)C(F)(F)F (stereo not given),-2.414
17,CC(=O)N1N=C(c2ccccc2)OC1C(=O)NCCc1ccc(Cl)cc1 (stereo not given),7.805
18,CCc1nc(CNCC2CCCN2c2cccnn2)cs1 (stereo not given),0.6291
19,CCCc1nc(NCCc2ccccc2)c2c(n1)c(C)nn2CC,91.68
20,CCCN1C[C@H]2CC[C@@H]1CN(c1nnc(C(C)C)s1)C2,23.85
21,CC(c1cn2ccsc2n1)N1Cc2ncccc2C1=O (stereo not given),-27.43
22,Cc1noc(C)c1CN1C(=O)[C@H]2CC[C@@H]1CN(Cc1cccnc1N)C2,4.913
23,c1cncc(-c2ccc3c(c2)C2(CCNCC2)CC3)c1,-40.79
24,COc1ccc(C)cc1CN1CCCC1c1noc(C2CC2)n1 (stereo not given),82.36
25,CCC(C)NC(=O)CS(=O)(=O)Cc1ccccc1Cl (stereo not given),-5.393
